PfHsp40 yeast = restores yeast growth despite PfHsp40 toxicity; S. cerevisiae expressing PfHsp40, growth rescue, ATP luminescence; growth rescue, % at 12.5 µM; 340,000 compounds, 0.68% hits; AID 504582; in the data active means growth rescue above about 28%, passing the limit was not always enough;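 further: yeast W303a lacking pdr1 and pdr3 grown in galactose medium; growth measured after three days at 30 °C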
BJeLR lethal = kills HRASV12-expressing BJeLR cells; BJeLR (HRASV12) viability, CellTiter-Glo ATP luminescence, 48 h; inhibition, % (concentration not given with the values); 300,000 compounds, 0.17% hits; AID 1554; in the data active means inhibition above about 50%
GDH-TPI counter = GDH-TPI coupled enzyme inhibition counter-screen; GDH-TPI coupled enzyme counterscreen, NADH absorbance; inhibition, % at 4.8 µM; 360,000 compounds, 1.2% hits; AID 588335; in the data active means inhibition above about 30%
PrPC surface inh = reduces human prion protein on the cell surface | cell surface PrPC, TR-FRET read-out | inhibition, % at 13.8 µM | 370,000 compounds, 0.43% hits | AID 720596; in the data active means inhibition above about 24%
PrP 5UTR inh = suppresses PrP 5' UTR mRNA reporter expression. AID 488862. cell-based PrP 5' UTR mRNA reporter, plate reader. inhibition, % (concentration not given with the values). 340,000 compounds, 0.35% hits; in the data active means inhibition above about 52%
Mtb FBA inh = inhibits M. tuberculosis FBA enzyme | inhibition, % at 1 µM | AID 588726 | P9WQA3 | 360,000 compounds, 2.3% hits | purified M. tuberculosis FBA, fluorescence read-out; in the data active means inhibition above about 27%
Target sequence (P9WQA3 whole entry, looked up): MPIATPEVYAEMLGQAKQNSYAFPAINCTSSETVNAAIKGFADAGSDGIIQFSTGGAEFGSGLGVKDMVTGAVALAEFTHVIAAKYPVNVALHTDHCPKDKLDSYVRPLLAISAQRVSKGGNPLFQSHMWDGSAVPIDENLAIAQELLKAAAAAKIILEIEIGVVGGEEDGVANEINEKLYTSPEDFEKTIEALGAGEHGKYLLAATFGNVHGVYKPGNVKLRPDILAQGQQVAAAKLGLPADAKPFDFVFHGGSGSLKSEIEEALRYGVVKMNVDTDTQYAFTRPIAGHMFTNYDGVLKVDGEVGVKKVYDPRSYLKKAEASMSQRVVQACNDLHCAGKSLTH
A number is an active result; 0 = inactive; - = no result shown; + = active, no number. Hits are enriched below; roughly 4.5% of the tested compounds scored in any of these assays.

SMILES | PfHsp40 yeast | BJeLR lethal | GDH-TPI counter | PrPC surface inh | PrP 5UTR inh | Mtb FBA inh
N#C/C(=C\Nc1ccc2c(c1)OCCO2)C(=O)NCc1ccco1 | 0 | 0 | 44.2 | 0 | 0 | 0
Nc1nonc1-n1nnc(C(=O)N/N=C/c2ccco2)c1-c1ccccc1 | 0 | 0 | 0 | 0 | 0 | 0
Cc1ccccc1NC(=O)Cn1nnc(-c2ccncc2)n1 | - | - | - | 0 | - | -
C[C@@H](N)P(=O)(O)C[C@H](Cc1ccccc1)C(=O)O | - | - | - | 0 | - | -
O=[N+]([O-])c1cccc(C2CC(c3ccccc3)=NN2c2ccccc2)c1 (centres undefined) | 0 | 0 | 0 | 0 | 0 | 0
CCCc1ccc2oc(C(=O)NCCc3nc(C(=O)OCC)cs3)c(C)c2c1 | 40 | 0 | 0 | 0 | 0 | 0
CC(=O)N1CCN(C2=NC(=O)/C(=C\c3cccs3)S2)CC1 | 0 | 0 | 0 | 0 | 0 | 0
CCC(=O)Nc1ccc2oc(-c3cccnc3)nc2c1 | 0 | 0 | 0 | 0 | 0 | 171.9
COC(=O)C1CN(C2CCCC2)CCS(=O)(=O)N1Cc1cn(Cc2ccc(C)cc2)nn1 (centres undefined) | - | - | - | 0 | - | -
O=c1c2ccccc2n(Cc2ccno2)n1[C@@H](Cc1ccccc1)Cn1cc(-c2ccc(-c3ccccc3)cc2)nn1 | - | - | - | 0 | - | -
CCOC(=O)c1ccc(NC(=O)CCc2nc(-c3ccccc3Cl)no2)cc1 | 34 | 0 | 0 | 0 | 0 | 0
COc1ccc(/C=C2\Sc3ccc(C(=O)NCc4cccnc4)cc3N(C)C2=O)cc1OC | 0 | 0 | 34.6 | 0 | 0 | 0
N#Cc1nc(-c2cccc3ccccc23)oc1NCCN1CCOCC1 | 0 | - | 33 | - | 0 | 122
CCn1c(SCC(=O)NCCc2ccccc2)nc2sc3c(c2c1=O)CCN(C)C3 | 0 | 0 | 35 | 0 | 0 | 0
CSc1nc(NCCCN(C)C)c2c3c(sc2n1)CN(C)CC3 | - | 0 | - | 0 | - | -
CC(C)C(NC(=O)CN1C(=O)c2cccc3cccc1c23)C(C)C | 0 | 0 | 36 | 0 | 0 | 0
Cc1cc(/C=N\NC(=O)c2cccs2)c(C)n1-c1ccc2ncccc2c1 | 0 | 0 | 37.3 | 0 | 0 | 0
Cc1ccccc1OCC(O)CNC1CCC(NCC(O)COc2ccccc2C)CC1 (centres undefined) | 0 | 89 | 0 | 0 | 0 | 0
COc1cccc2sc(Nc3nnc(-c4cccs4)o3)nc12 | 0 | 0 | 0 | 0 | 0 | 0
CS(=O)(=O)c1nc(-c2ccccc2)cc(C(F)(F)F)n1 | 0 | 0 | 0 | 29 | 0 | 0
COc1ccc2cc(/C(C)=N/NC(=O)C3CC3)ccc2c1 | 0 | 0 | 0 | 0 | 0 | +
COC(=O)C[C@@H]1CC[C@H]2[C@@H](COc3ccc(NC(=O)c4ccc(Cl)cc4)cc3C(=O)N2C)O1 | - | - | - | 0 | - | -
Cc1ccc(S(=O)(=O)N2CCOCC2)cc1NC(=O)COC(=O)COc1cccc2c1OC(C)(C)C2 | 0 | 0 | 0 | 0 | 0 | 0
COc1ccc(NC(=O)C(=O)NNC(=O)c2cccs2)cc1 | 0 | 0 | 0 | 0 | 0 | 0
Cc1c(/C=N/NC(=O)c2ccc(O)cc2)c2ccccn2c1C(=O)c1ccc(F)cc1 | 0 | 0 | 32 | 0 | 0 | 0
SMILES | PfHsp40 yeast | BJeLR lethal | GDH-TPI counter | PrPC surface inh | PrP 5UTR inh | Mtb FBA inh
Cc1cccn2c(=O)c3cc(C(=O)NC4CCCC4)c(=N)n(CCCN4CCOCC4)c3nc12 | 0 | 0 | 0 | 0 | 0 | 141
CCCCNC(=O)CCC(=O)N1CCN(C(c2ccccc2)c2ccccc2)CC1 | 0 | 0 | 0 | 0 | 0 | 0
COCOCCn1cc(CN2CCS(=O)(=O)N(Cc3ccc(-c4ccc(OC)nc4)cc3)C(C(C)C)C2=O)nn1 (centres undefined) | - | - | 0 | 0 | - | 0
COc1ccc(/C=N/NC(=S)NCc2ccccc2)cc1OC | 0 | 0 | 0 | 0 | 0 | 0
CCOc1ccccc1Oc1c(C)oc2c(CN3CCN(C)CC3)c(O)ccc2c1=O | 0 | - | 42 | 0 | 0 | 138
CCOc1ccc(-c2cc(C(=O)O)c3ccccc3n2)cc1 | 0 | 0 | 0 | 0 | 0 | +
CC12CN3CC(C)(CN(C1)C3c1ccccc1F)C2 (centres undefined) | 61 | 0 | 0 | 0 | 0 | 0
COCc1cc(C)n(CC(=O)N/N=C/c2ccc(-c3ccc(Cl)c(C(=O)O)c3)o2)c(=O)c1C#N | 0 | 0 | 68.9 | 0 | 0 | 0
Cc1cc(C)c(NC(=O)c2cc3c(nc4sccn43)s2)c(C)c1 | 66.4 | 0 | 0 | 0 | 0 | 0
CC(=O)Nc1ccc(NCCc2cccs2)cc1 | - | - | - | 0 | - | 0
C=CCNc1sc(C(=O)c2ccc(C)cc2)c(N)c1C#N | 0 | 0 | 0 | 0 | 0 | 0
O=C(CSc1nc(C(F)(F)F)cc(=O)[nH]1)Nc1nccs1 | 0 | 0 | 0 | 0 | 0 | 0
CCCc1c(-c2ccccc2Br)ncn1Cc1ccccc1OC | - | - | - | 0 | - | -
CCOC(=O)c1csc(NC(=O)C2CCCN(S(=O)(=O)c3ccccc3)C2)n1 (centres undefined) | - | - | - | 0 | - | -
COc1ccc(/C=C/C(=O)N2CCN(c3ccccn3)CC2)cc1OC | 0 | 0 | 39 | 0 | 0 | 0
COc1cccc(CC2(CO)CCN(Cc3cccn3-c3cccnc3)CC2)c1 | 0 | 0 | 0 | 0 | 0 | 0
Cc1ccc(NC(=O)CSCC(=O)OCc2cc(=O)oc3cc(O)ccc23)c(C)c1 | 0 | 0 | 0 | 0 | 0 | 119
CCOC(=O)Cc1c(C)nc2c(-c3ccc(Cl)cc3)c[nH]n2c1=O | 0 | 0 | 0 | 0 | 0 | 56.0
COc1c2c(c3c(c1OC)c(=O)c1ccccc1n3C)OCO2 | 0 | - | 0 | 0 | 0 | 0
Cc1ccc(Nc2c([N+](=O)[O-])ccc3c2=NC2(CCCCC2)N=3)cc1 | 59.3 | 0 | 0 | 0 | 0 | 0
O=C1C[C@H](c2ccc3ccccc3c2)N=C2N1/C(=C\c1ccccc1)[C@@H](c1ccccc1C(F)(F)F)N2Cc1ccc2c(c1)OCO2 | - | - | - | 0 | - | -
C#CCOCCOCCOCCNc1nc(N2CCN(C(=O)[C@H]([C@@H](C)CC)n3cc(CCCCN)nn3)CC2)nc(N2CCN(C(=O)[C@H](CCCCN)n3cc(CCCC)nn3)CC2)n1 | 33 | - | 0 | 0 | 0 | 0
COc1ccc(/C=C2\SC(=O)N(CCC(=O)N3CCN(C)CC3)C2=O)cc1 | 0 | 0 | 40.6 | 0 | 0 | 0
CC(c1nccs1)N(C)c1nc2nonc2nc1NC1CC1 (centres undefined) | 0 | 0 | 33 | 0 | 0 | 0
CC1(C)CC(NC(=O)c2coc(=O)c(Br)c2)CC(C)(C)N1 | 0 | 0 | 0 | 0 | 0 | 60.4
SMILES | PfHsp40 yeast | BJeLR lethal | GDH-TPI counter | PrPC surface inh | PrP 5UTR inh | Mtb FBA inh
O=C(CN1CCCc2ccccc21)NCc1ccccc1F | - | - | - | 0 | - | -
COC(=O)[C@]12C[C@H](CC(=O)NCCc3ccccc3OC)C(=O)N(Cc3ccco3)C1=C[C@H](C(C)(C)C)O[C@@H]2C | - | - | - | 0 | - | -
O=C(NNC(=O)c1ccc(O)cc1O)c1ccc(-c2ccccc2)cc1 | 0 | 0 | 0 | 0 | 0 | 0
CCC[C@H]1[C@@H](OC(=O)NCCc2c[nH]c3ccccc23)CC[C@@]23CCCN2C(=O)CCC[C@@H]13 | - | - | - | 0 | - | -
Oc1cccc(/C=N/Nc2nn3cnnc3c3ccccc23)c1 | 0 | 0 | 0 | 0 | 0 | 0
COc1cccc2nc3cc(C)c(C)cc3nc12 | 0 | 58 | 0 | 0 | 0 | 0
O=C(O)c1cc(-c2cc(C(=O)O)c3ccccc3n2)ccc1O | 0 | - | 33.5 | 0 | 0 | 0
